The values that follow come from PubChem BioAssay.

Values without a mark were called inactive. For part of these data: Entries with a potency or affinity are not part of this list. The source made the active and inactive calls. Unless noted, the rule behind the calls is not given here.

Test [1] in a line: antimalarial activity against Dd2 strain (AID 2302;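 active = growth inhibition above 50% at the single 2 µM test dose, taken to imply half-maximal potency below 2 µM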;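 note: 0% = DMSO untreated growth and 100% = chloroquine plus artemisinin killed control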). To be noted: P. falciparum Dd2 in RBCs, LDH growth readout, 72 h; at 2 µM; hits give high values.
Test [2] is described as follows: human hepatoma cell viability loss – ATP luminescence, cytotoxicity control for P. falciparum antimalarial project, primary screen (AID 2303;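 active = inhibition above 50%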;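 note: 0% = DMSO wells and 100% = digitonin-killed cells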). The note with it: HepG2 viability, 24-48 h, at 10 µM, hits give high values.
The target in test [3] is L-lactate dehydrogenase (Plasmodium falciparum (isolate CDC / Honduras)) (UniProt Q27743). Description: PfLDH activity inhibition – cell lysate, 3D7 strain, counter-screen for P. falciparum growth inhibition project (AID 2304).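 Note: 0% = vehicle and 100% = reference inhibitor.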 The note with it: P. falciparum 3D7 crude extract, LDH APAD/NBT absorbance; at 2 µM; hits give high values.
A short description of test [4]: inhibition of 3D7 malaria parasite growth – strain 3D7 (AID 2306).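 Note: 0% = DMSO wells and 100% = chloroquine plus artemisinin control wells.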 To be noted: P. falciparum 3D7 erythrocytic growth, LDH absorbance, 72 h; at 2 µM; hits give high values.
For test [5], the target named is Calcium-dependent protein kinase 1 (Plasmodium falciparum (isolate 3D7)) (UniProt P62344). Nature of the test: PfCDPK1 kinase inhibitors, biochemical, TCAMS library (AID 1159585; cut-off not given, nearly all actives have IC50 up to about 0.98 µM;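 note: inhibitors leave more ATP so luminescence rises with inhibition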). To be noted: recombinant PfCDPK1, Kinase-Glo ATP depletion luminescence. On the technique in general: Kinase-Glo measures the ATP left after a reaction by luminescence.
Test [6] concerns the target Plasmodium falciparum protein kinase 6 (PK6, PF3D7_1337100) (UniProt Q8IDW1). Nature of the test: PfPK6 kinase inhibitors, biochemical, TCAMS library (AID 1159586). To be noted: recombinant PfPK6, Kinase-Glo ATP depletion luminescence.
For test [7], the target named is Protein kinase 7 (PK7), Plasmodium falciparum 3D7 (PF3D7_0213400) (UniProt Q7YTF7). Description: inhibition of Plasmodium PK7 catalytic activity – biochemical, TCAMS antimalarial set, Kinase-Glo luminescence (AID 1159587). The note with it: recombinant PfPK7, Kinase-Glo ATP depletion luminescence.
In test [8] the target is Calcium-dependent protein kinase 4 (Plasmodium falciparum (isolate 3D7)) (UniProt Q8IBS5). Description: PfCDPK4 kinase inhibitors, biochemical, TCAMS library (AID 1159588; cut-off not given, nearly all actives have IC50 up to about 0.91 µM). The note with it: recombinant PfCDPK4, Kinase-Glo ATP depletion luminescence.
Chain of Calcium-dependent protein kinase 4 (Plasmodium falciparum (isolate 3D7)) (Q8IBS5 whole entry, looked up): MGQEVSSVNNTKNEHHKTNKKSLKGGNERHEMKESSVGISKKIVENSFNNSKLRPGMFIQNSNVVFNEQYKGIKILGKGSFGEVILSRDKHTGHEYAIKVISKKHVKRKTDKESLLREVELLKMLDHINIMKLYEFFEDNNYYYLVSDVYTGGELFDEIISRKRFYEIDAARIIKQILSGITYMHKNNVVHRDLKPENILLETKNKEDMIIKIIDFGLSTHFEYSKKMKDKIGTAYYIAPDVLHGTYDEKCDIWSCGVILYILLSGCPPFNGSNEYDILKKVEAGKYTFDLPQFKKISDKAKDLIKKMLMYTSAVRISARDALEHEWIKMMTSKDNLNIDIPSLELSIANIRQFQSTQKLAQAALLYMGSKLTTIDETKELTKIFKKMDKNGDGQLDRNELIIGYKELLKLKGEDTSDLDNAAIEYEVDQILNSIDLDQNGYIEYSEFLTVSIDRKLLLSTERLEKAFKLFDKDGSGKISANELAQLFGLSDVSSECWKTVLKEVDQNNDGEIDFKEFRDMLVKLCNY

Chain of Plasmodium falciparum protein kinase 6 (PK6, PF3D7_1337100) (Q8IDW1 1-305): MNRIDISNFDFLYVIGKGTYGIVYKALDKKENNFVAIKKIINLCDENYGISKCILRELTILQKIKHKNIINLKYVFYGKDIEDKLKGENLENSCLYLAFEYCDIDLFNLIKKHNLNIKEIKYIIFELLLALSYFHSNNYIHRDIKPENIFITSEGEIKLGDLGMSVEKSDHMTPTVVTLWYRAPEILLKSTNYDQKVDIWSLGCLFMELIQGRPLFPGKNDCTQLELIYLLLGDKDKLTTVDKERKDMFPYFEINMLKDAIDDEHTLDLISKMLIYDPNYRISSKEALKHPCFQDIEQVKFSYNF
Chain of Protein kinase 7 (PK7), Plasmodium falciparum 3D7 (PF3D7_0213400) (Q7YTF7 1-343): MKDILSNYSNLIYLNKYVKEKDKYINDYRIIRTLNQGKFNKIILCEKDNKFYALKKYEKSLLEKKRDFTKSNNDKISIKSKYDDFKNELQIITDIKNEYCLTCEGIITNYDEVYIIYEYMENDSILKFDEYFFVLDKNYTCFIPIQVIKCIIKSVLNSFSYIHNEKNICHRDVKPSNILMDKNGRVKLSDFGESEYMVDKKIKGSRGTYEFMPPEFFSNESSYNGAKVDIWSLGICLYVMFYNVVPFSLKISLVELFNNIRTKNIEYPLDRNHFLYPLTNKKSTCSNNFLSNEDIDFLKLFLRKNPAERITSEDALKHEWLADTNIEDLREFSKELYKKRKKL
Chain of L-lactate dehydrogenase (Plasmodium falciparum (isolate CDC / Honduras)) (Q27743 whole entry, looked up): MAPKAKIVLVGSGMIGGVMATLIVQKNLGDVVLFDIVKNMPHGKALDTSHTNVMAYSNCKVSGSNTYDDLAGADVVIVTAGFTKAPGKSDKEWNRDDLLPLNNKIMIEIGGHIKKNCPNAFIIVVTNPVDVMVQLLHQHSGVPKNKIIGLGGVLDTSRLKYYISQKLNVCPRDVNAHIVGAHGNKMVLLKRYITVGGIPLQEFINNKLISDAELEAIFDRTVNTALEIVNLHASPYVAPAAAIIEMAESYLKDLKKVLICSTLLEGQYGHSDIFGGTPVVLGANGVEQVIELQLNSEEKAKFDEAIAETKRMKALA
Chain of Calcium-dependent protein kinase 1 (Plasmodium falciparum (isolate 3D7)) (P62344 whole entry, looked up): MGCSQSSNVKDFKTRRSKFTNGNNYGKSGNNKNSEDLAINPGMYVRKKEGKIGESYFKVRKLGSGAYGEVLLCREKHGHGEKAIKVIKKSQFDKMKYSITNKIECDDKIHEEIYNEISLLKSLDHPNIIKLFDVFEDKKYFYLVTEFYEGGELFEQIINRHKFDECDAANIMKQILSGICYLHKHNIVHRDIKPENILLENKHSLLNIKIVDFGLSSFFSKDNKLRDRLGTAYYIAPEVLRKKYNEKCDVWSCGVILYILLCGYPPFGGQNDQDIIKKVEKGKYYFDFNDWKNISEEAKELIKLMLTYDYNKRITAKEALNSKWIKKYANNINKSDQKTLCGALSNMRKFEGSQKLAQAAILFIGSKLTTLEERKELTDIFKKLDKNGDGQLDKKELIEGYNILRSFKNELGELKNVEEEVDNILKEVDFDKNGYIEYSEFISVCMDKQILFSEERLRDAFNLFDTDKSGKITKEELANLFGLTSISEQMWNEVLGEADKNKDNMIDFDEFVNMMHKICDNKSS

Consider `CC(C)CN1CCCN(Cc2cccc(NC(=O)c3cc4ccccc4s3)c2)CC1`, for which the growth inhibition is 6% in test [1] and 87% (active) in test [4]. Moreover, the inhibition was 5% in test [2] and 0% in test [3]. Besides, the outcome in test [5], in test [6], in test [7] and in test [8] was inactive.
Turning to `O=C(NCc1cccc(C(F)(F)F)c1)[C@@H]1CCCN1C(=O)c1ccc(O)c(-c2ccc(Cl)c(Cl)c2)c1`, the growth inhibition was 97% (active) in test [1] and 99% (active) in test [4]. Besides, the inhibition in test [2] was -3%; in test [3] it was 2%. Moreover, the outcome in test [5], in test [6], in test [7] and in test [8] was inactive.
On to `Cc1nc2nc(N)nc(N)c2c(C)c1Cc1cccs1`, for which the growth inhibition in test [1] is 2%; in test [4], 95% (active). Besides, the inhibition was 66% (active) in test [2] and -1% in test [3]. Moreover, the result in test [5], in test [6], in test [7] and in test [8] was inactive.
Consider `CCCCCN=C(N)c1ccc(OCCCCCOc2ccc(C(N)=NCCCCC)cc2)cc1`, for which the growth inhibition in test [1] was 98% (active); in test [4], 99% (active). The inhibition in test [2] was 3%; in test [3], 6%. Further, the result in test [5], in test [6], in test [7] and in test [8] was inactive.
On to `COc1ccc(CN(C)CCCc2ccc(NC(=O)Cc3ccc4nc(-c5ccccc5)ccc4c3)cc2)cc1OC`, for which the growth inhibition in test [1] was -2%; in test [4], 98% (active). The figures for the inhibition in test [2] and in test [3] were 10% and -3%, respectively. The outcome in test [5], in test [6], in test [7] and in test [8] was inactive.
As for `O=[N+]([O-])c1ccc(C2=NN(S(=O)(=O)c3c(Cl)cc(Cl)cc3Cl)CCCC2)cc1`, the growth inhibition in test [1] was 98% (active); in test [4], 99% (active). The inhibition in test [2] was 5%; in test [3] it was 0%. Besides, the result in test [5], in test [6], in test [7] and in test [8] was inactive.
As to `CCCCCCCn1c2c(c(=N)c3c1CCC3)CCCC2`, the growth inhibition in test [1] and in test [4] was 98% (active) each time. Moreover, the inhibition in test [2] was 46%; in test [3] it was 1%. Moreover, the result in test [5], in test [6], in test [7] and in test [8] was inactive.
On to `Fc1ccc2nc(-c3cccc(-c4cccc(CNCc5ccccc5)c4)c3)[nH]c2c1`, for which the growth inhibition was 52% (active) in test [1] and 102% (active) in test [4]. In addition, the inhibition in test [2] was 24%; in test [3] it was -9%. Also, the outcome in test [5], in test [6], in test [7] and in test [8] was inactive.
Regarding `O=c1[nH]c(NCCCNCc2cc3c(Cl)cc(Cl)cc3[nH]2)nc2ccsc12`, the growth inhibition in test [1] is 11%; in test [4], 96% (active). For the same compound, the values for the inhibition in test [2] and in test [3] were 62% (active) and 0%, respectively. The result in test [5], in test [6], in test [7] and in test [8] was inactive.
As to `Cc1cc(C)c2oc(-c3cccc(NC(=O)c4ccc([N+](=O)[O-])o4)c3C)nc2c1`, the growth inhibition was 67% (active) in test [1] and 90% (active) in test [4]. Also, the figures for the inhibition in test [2] and in test [3] were -1% and 0%, respectively. In addition, the outcome in test [5], in test [6], in test [7] and in test [8] was inactive.
Turning to `Cc1ccc(-n2cc(CNCCCn3ccnc3)c(-c3cccc(C)c3)n2)cc1`, the growth inhibition was 36% in test [1] and 99% (active) in test [4]. Further, the figures for the inhibition in test [2] and in test [3] were 9% and -2%, respectively. Also, the outcome in test [5], in test [6], in test [7] and in test [8] was inactive.
Consider `Cc1ccccc1C1CCN(C2CCC(NC(=O)/C=C/c3cccc(F)c3F)CC2)CC1` (centres undefined), for which the values for the growth inhibition in test [1] and in test [4] were 45% and 89% (active), respectively. For the same compound, the inhibition was 57% (active) in test [2] and -3% in test [3]. The outcome in test [5], in test [6], in test [7] and in test [8] was inactive.
`CN(C)CC(=O)N(Cc1ccc(Cl)c(Cl)c1)Cc1csc(-c2ccc(CNCc3ccccc3)cc2)n1`: the growth inhibition was 32% in test [1] and 96% (active) in test [4]. Further, the inhibition in test [2] is 30%; in test [3], 4%. Also, the result in test [5], in test [6], in test [7] and in test [8] was inactive.
Turning to `CCC(N)(C#Cc1ccc(-c2c(C)[nH]c(C)c(Br)c2=O)cc1)CC`, the growth inhibition in test [1] is 96% (active); in test [4], 97% (active). The inhibition was 0% in test [2] and -1% in test [3]. Besides, the outcome in test [5], in test [6], in test [7] and in test [8] was inactive.
As to `Cc1ccc(CN2CCC(C(=O)Nc3ccc(-c4cc5ccccc5[nH]4)cc3)CC2)o1`, the growth inhibition is 40% in test [1] and 92% (active) in test [4]. For the same compound, the inhibition in test [2] was 19%; in test [3], 3%. Further, the outcome in test [5], in test [6], in test [7] and in test [8] was inactive.
Take `Cc1c(NCCCNCc2cc(Cl)cc(Cl)c2Cl)[nH]c2ccccc2c1=O`: the growth inhibition in test [1] was 86% (active); in test [4], 101% (active). Besides, the inhibition in test [2] is 35%; in test [3], -2%. In addition, the result in test [5], in test [6], in test [7] and in test [8] was inactive.
Consider `Oc1ccc(CCNc2nc(NCc3ccccc3-c3ccc(C(F)(F)F)cc3)nc(N3CCNCC3)n2)cc1`, for which the results for the growth inhibition in test [1] and in test [4] were 53% (active) and 97% (active), respectively. In addition, the inhibition in test [2] was 17%; in test [3] it was 8%. For the same compound, the result in test [5], in test [6], in test [7] and in test [8] was inactive.
Turning to `CC(=O)Nc1ccc(CN2CCC(NC(=O)c3ccc(-c4cccc(C(F)(F)F)c4)s3)CC2)cc1`, the growth inhibition in test [1] was 16%; in test [4] it was 100% (active). The inhibition was 35% in test [2] and -3% in test [3]. For the same compound, the outcome in test [5], in test [6], in test [7] and in test [8] was inactive.

In general, inhibition refers to the change of the read-out against control, counted positive when it falls.
